From PubChem BioAssay

Columns and labels:
[1] = tested on: Botulinum neurotoxin type F light chain protease (Clostridium botulinum); assay: Botulinum neurotoxin type F light chain protease inhibition, multiplex microsphere flow cytometry, validation set (AID 588459); conditions: multiplex microsphere protease substrate cleavage assay, at 10 µM, stronger effect = higher value
[2] = target: Botulinum neurotoxin type A (Clostridium botulinum) (UniProt P0DPI0); assay: BoNT/A light chain protease inhibitors, biochemical, multiplex microsphere flow cytometry, validation set (AID 588460); conditions: at 10 µM, stronger effect = higher value
[3] = target: Lethal factor (Bacillus anthracis) (UniProt P15917); assay: Lethal factor protease inhibitors, Bacillus anthracis, multiplex microsphere cleavage assay, validation set (AID 588461); conditions: flow cytometry, at 10 µM, stronger effect = higher value

Measured: inhibition

O=C1C(=O)N2C(=C1C(=O)N1CCCCCC1)c1ccccc1CC21CCCC1
inactive: [1] 0.3% | [2] 0.4% | [3] -3%

Cc1nc(C)c(C)nc1C
inactive: [1] -1.1% | [2] -0.9% | [3] -9.1%

CC(/C=C1\SC(=O)N(CCCC(=O)O)C1=O)=C\c1ccccc1
inactive: [1] 3.5% | [2] 1.3% | [3] -5.6%

COc1ccccc1C(=O)N=C1NC(=O)CC2C(=O)NCCN12 (stereo not drawn)
inactive: [1] -2.8% | [2] -1.5% | [3] -5.2%

COCCn1c(SCCOc2ccccc2)nc2ccccc2c1=O
inactive: [1] 1.6% | [2] -0.3% | [3] -1.1%

COc1cc(=O)n(C)c2ccccc12
inactive: [1] -9.2% | [2] -2.1% | [3] -7.3%

OCCN1CCN(CCCN2c3ccccc3Sc3ccc(Cl)cc32)CC1
inactive: [1] -0.8% | [2] 0.8% | [3] 1.2%

CC1(C)c2ccccc2N2CC(=O)N(CC(N)=O)C21C (stereo not drawn)
inactive: [1] 1.5% | [2] -1.4% | [3] -5%

C/C(=N\NC(=O)C1(C)CC1(Br)Br)c1ccc([N+](=O)[O-])cc1 (stereo not drawn)
inactive: [1] 2.6% | [2] 0.4% | [3] -7.9%

CCCN(CCC)S(=O)(=O)c1ccc(C(=O)O)cc1
inactive: [1] 2.8% | [2] 1.1% | [3] 0%

CCCNC(C)C(=O)Nc1ccccc1C (stereo not drawn)
inactive: [1] 0.2% | [2] 0.2% | [3] -4.8%

Cc1ccc(-n2ncc3c(Nc4cccc(C(=O)O)c4)ncnc32)cc1
inactive: [1] 0.7% | [2] -1.1% | [3] 1.7%

CS(=O)(=O)c1cccc(C(=O)Oc2ccccc2)c1
inactive: [1] -2% | [2] 0.1% | [3] 4.6%

Cc1ccc2occ(C(=O)c3ccco3)c(=O)c2c1
inactive: [1] 1.1% | [2] -0.5% | [3] 2.6%

COC(=O)c1[nH]c2ccc(F)cc2c1NC(=O)C1=COCCO1
inactive: [1] 0% | [2] 0.8% | [3] -4.9%

CN(C)CCOC(C)(c1ccccc1)c1ccccn1 (stereo not drawn)
inactive: [1] 1.4% | [2] 0.5% | [3] -3.8%

COc1ccc2[nH]c(=O)c(CN(C(=O)c3ccco3)C(C)C)cc2c1
inactive: [1] 0.1% | [2] 1% | [3] 2.1%

Cc1ccc(C(=O)N2CC3(C(C)C)CN(C(=O)c4ccc(C)cc4)CC(C(C)C)(C2)C3=O)cc1
inactive: [1] 5% | [2] -0.5% | [3] -2.5%

COc1ccc2c(c1OC)C(C1c3c(cc4c(c3OC)OCO4)CCN1C)OC2=O (stereo not drawn)
inactive: [1] 1.6% | [2] -0.7% | [3] 3.5%

CS(=O)(=O)Oc1ccc2c(c1)O/C(=C\C=C\c1ccccc1)C2=O
inactive: [1] 26.9% | [2] 28.3% | [3] 25%

Cc1ccc(CSCC(=O)NCCCN2CCOCC2)cc1
inactive: [1] 1.4% | [2] -1.7% | [3] 3.8%

CCOC(=O)C(NC(=O)CCC(=O)Nc1ccc(S(N)(=O)=O)cc1)C(O)c1ccccc1 (stereo not drawn)
inactive: [1] -0.5% | [2] -1% | [3] 5.9%

CC(C)OC(=O)C1C2C=CC3(CN(CC4CCCO4)C(=O)C13)O2 (stereo not drawn)
inactive: [1] 0.2% | [2] 0.8% | [3] -2.9%

CC(=O)N1CCN(c2ccc(NC(=O)/C=C/c3ccccc3)cc2)CC1
inactive: [1] 4.3% | [2] -0.3% | [3] -2.2%

O=C(Oc1ccc2c3c(c(=O)oc2c1)CCCC3)c1ccco1
inactive: [1] -0.9% | [2] -1.1% | [3] -3.9%

CC(=O)Oc1ccc(C(=O)O)cc1OC(C)=O
inactive: [1] -0.7% | [2] 0.4% | [3] 2.4%

CCOC(=O)c1ncn2c1CN(C)C(=O)c1cc(F)ccc1-2
inactive: [1] -1.4% | [2] -1.4% | [3] -2.7%

CC(C)NC(=O)C1(c2ccccc2)CCOCC1
inactive: [1] -2.6% | [2] -0.5% | [3] -2.6%

COC(=O)c1ccccc1OCCOCCOc1cccc2ccc(C)nc12
inactive: [1] 0.3% | [2] 3.8% | [3] -4%

CC[C@H](CO)NCCN[C@H](CC)CO
inactive: [1] 2.2% | [2] -1.2% | [3] -10%

COc1ccc(C(Cl)=C(c2ccc(OC)cc2)c2ccc(OC)cc2)cc1
inactive: [1] 1.5% | [2] -0.6% | [3] -1.1%

COc1ccc(C2C3=C(OC(C)=O)c4ccccc4C3=Nc3c2c(=O)n(C)c(=O)n3C)cc1 (stereo not drawn)
inactive: [1] 4% | [2] 0.1% | [3] 2.9%

CCCCC[C@H](O)/C=C/[C@@H]1[C@@H](C/C=C\CCCC(=O)O)[C@H]2CO[C@@H]1C2
inactive: [1] 0.5% | [2] -0.1% | [3] 3.3%

CC(C)=CCC/C(C)=C/CC/C(C)=N/O
inactive: [1] -1.6% | [2] -0.4% | [3] 4.1%

Clc1ccc(OCCCN2CCCCC2)c(Br)c1
inactive: [1] 1.8% | [2] 0.2% | [3] -3.7%

COC(=O)c1ccc(OCCCCN2CC(C)OC(C)C2)cc1 (stereo not drawn)
inactive: [1] -4.5% | [2] 0.2% | [3] 4%

COc1ccc(C(=O)OCc2cc3cccc(C)c3[nH]c2=O)cc1
inactive: [1] 0.3% | [2] 0.7% | [3] -0.5%

O=C(O)/C=C/c1cnc[nH]1
inactive: [1] 1.9% | [2] -0.2% | [3] -0.5%

CCn1c(N2CCN(CC(=O)c3c(C)n(C)c4ccc(OC)cc34)CC2)nc2c1c(=O)[nH]c(=O)n2C
inactive: [1] -1.4% | [2] -0.8% | [3] -10.7%

O=C(Nc1c(C(=O)O)[nH]c2ccccc12)NC1CCCCC1
inactive: [1] 1.6% | [2] 0.4% | [3] -2.2%

COc1ccc(OC)c(-c2oc3ccccc3c(=O)c2O)c1
inactive: [1] 0.6% | [2] 1.3% | [3] 2.9%

CN(C)CC/C=C1\c2ccccc2Sc2ccc(Cl)cc21
inactive: [1] -9.1% | [2] -1.1% | [3] 2.3%

CCCCC[C@H](O)/C=C/[C@@H]1[C@@H](C/C=C\CCCC(=O)OC)[C@@H](O)C[C@H]1O
inactive: [1] -3.3% | [2] -1% | [3] -1.1%

O=c1c(C(c2ccccc2)c2c(O)sc3ccccc3c2=O)c(O)sc2ccccc12
inactive: [1] -0.8% | [2] 1.7% | [3] 2.4%

CC(=O)Nc1ccc(S(=O)(=O)c2ccc(N)cc2)cc1
inactive: [1] -3.7% | [2] -0.4% | [3] -3.2%

CC(=O)N(CCC(Cc1ccccc1)c1ccco1)Cc1ccco1 (stereo not drawn)
inactive: [1] 1.4% | [2] 1.7% | [3] 0.3%
